Screening data: PubChem, several laboratories
PfHsp40 rescue: restores yeast growth despite PfHsp40 toxicity; S. cerevisiae expressing PfHsp40, growth rescue, ATP luminescence; AID 504582; growth rescue, % at 12.5 µM; 0.68% of 340,000 active; in the data active means growth rescue above about 28%, passing the limit was not always enough; inconclusive means no clear call, values can overlap the other calls;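 further: yeast W303a lacking pdr1 and pdr3 grown in galactose medium; growth measured after three days at 30 °C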
PrP UTR inh: inhibition of PrP 5' UTR reporter expression; cell-based PrP 5' UTR mRNA reporter, plate reader; inhibition, % (no concentration beside the values); 0.35% of 340,000 active; in the data active means inhibition above about 52%; further: 0 = median of the neutral control wells
Sa ugtP lethal: growth inhibition of S. aureus ugtP deletion strain; 0.54% of 330,000 active; growth inhibition, % (no concentration beside the values); S. aureus RN4220 ugtP deletion, OD600 growth, 16 h; in the data active means growth inhibition above about 68%;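 further: plate controls were untreated wells for no effect and antibiotic for full effect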
CCHFV vOTU inh: CCHFV vOTU protease inhibition; 0.55% of 370,000 active; inhibition, % at 11.5 µM; Pep-AMC fluorescence; in the data active means inhibition above about 30%; further: 0% = vehicle wells with enzyme and 100% = no enzyme wells
PrPC surface inh: inhibitors of human cell surface prion protein PrPC | P04156 | TR-FRET read-out | AID 720596 | 0.43% of 370,000 active | inhibition, % at 13.8 µM; in the data active means inhibition above about 24%; further: 0% = median of the test wells and 100% = reference compound wells
Sa RN4220 lethal: kills Staphylococcus aureus RN4220; AID 1259311; S. aureus RN4220 growth, OD600, 16 h; 0.33% of 330,000 active; inhibition, % (no concentration beside the values); in the data active means inhibition above about 85%;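 further: plate controls were untreated cells for no effect and reference antibiotic for full effect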
* = called active by the depositor; ? = inconclusive; . = no result shown. Rows were chosen to be rich in hits. Some 2.1% of all compounds tested hit in one or more screens of this group.

SMILES	PfHsp40 rescue	PrP UTR inh	Sa ugtP lethal	CCHFV vOTU inh	PrPC surface inh	Sa RN4220 lethal
Cc1cc(C)c(S(=O)(=O)NCCc2ccncc2)c(C)c1	0.8	-7.2	-2.4	-8.9	-1.1	0.3
Cc1cc(Br)c2c(c1)/C(=C/C(=O)c1cccs1)C(=O)N2	.	-24.0	-7.3	6.0	3.5	3.5
Cc1ccc(Sc2ccc(NC(=O)CCl)cc2)cc1C	456.8*	9.1	-13.7	11.3	1.0	19.8
COc1cc(C(=O)NCC(c2cccs2)N2CCOCC2)cc(Br)c1OCc1ccccc1 (stereo unspecified)	132.5*	0.6	11.7	26.3	3.5	8.4
O=C(NC1CC1)C1=CC(c2csc3ccccc23)CC(OCc2ccc(CO)cc2)O1 (stereo unspecified)	.	.	0.6	.	.	0.6
COc1ccc(Cl)c(NC(=O)CC(C)=NNC(=O)CCc2ccccc2)c1	.	.	4.1	.	.	1.7
COc1ccc(N2CCN(C(=O)c3ccc(C)cc3)CC2)c([N+](=O)[O-])c1	33.1*	-15.3	6.2	9.4	-19.6	8.6
Oc1c(C(Nc2ccccn2)c2ccccn2)ccc2cccnc12 (stereo unspecified)	63.3*	18.7	-7.5	4.5	14.7	15.1
COc1ccccc1C=Nn1cnnc1	.	.	-0.5	.	.	1.0
O=C(Nc1nc(-c2ccccc2)c(-c2ccccc2)o1)c1ccc(F)cc1	417.9*	10.7	96.1*	16.5	1.4	99.1*
O=[N+]([O-])c1ccc(C2=NN(CCO)C(=Nc3ccc(OC(F)(F)F)cc3)SC2)cc1	52.7*	-7.2	-23.6	17.2	-3.3	5.0
COc1ccc(-c2ccc(=O)[nH]n2)cc1	-0.9	-5.2	13.7	.	.	6.6
O=c1cc(-c2ccccc2)oc2c1ccc1ccccc12	.	.	.	-7.1	-0.7	.
O=C(NN=Cc1ccc(O)c2ncccc12)c1cccc(Br)c1	.	.	-14.5	.	.	14.1
CC(NC(=O)c1nc[nH]c1C(=O)NC(C)C(=O)OC(C)(C)C)C(=O)OCc1ccccc1 (stereo unspecified)	.	.	-1.8	.	.	6.5
Nc1nonc1C(=O)NCCN=Cc1ccccc1O	-0.8	-6.7	-5.9	-7.8	4.2	-7.6
C#CCOCCOCCOCCNc1nc(N2CCN(C(=O)C(C(C)O)n3cc(C(N)CCCCN)nn3)CC2)nc(N2CCN(C(=O)C(C(C)O)n3cc(C(N)CCCCN)nn3)CC2)n1 (stereo unspecified)	.	.	4.3	.	.	6.3
O=C(COc1ccc(Cl)cc1Cl)NNC(=S)NC(=O)c1ccco1	1.1	-17.3	90.1*	-6.4	9.6	92.7*
CCc1ccc(C=c2sc(=CC(=O)C(C)(C)C)[nH]c2=O)cc1	.	.	-12.3	.	.	10.3
CCN(CC)CCNC(=O)c1ccc2c(c1NCCO)C(=O)c1ccccc1C2=O	.	.	8.3	58.9*	7.8	27.2
COc1cccc(NC(=O)CN2CCN(CC(=O)Nc3ccc(F)cc3)CC2)c1	1.2	.	7.7	-0.9	-14.4	3.3
CCCCCCCCCC(=O)NNC(=O)c1c(O)c2ccccc2n(CCC)c1=O	1.6	-23.1	90.2*	-10.6	-1.6	76.2
O=C(CC(NS(=O)(=O)c1ccc(Cl)cc1)c1ccco1)NCc1ccco1 (stereo unspecified)	0.9	-9.5	2.1	2.1	3.0	5.8
CCCCCCCCCCC(=O)NNC(=O)c1c(O)c2ccccc2n(CC)c1=O	.	.	98.8*	.	.	96.9*
Oc1ccc2c3c1OC1C(O)CC[C@@]4(O)C(C2)N(CC2CCC2)CC[C@]314 (stereo partly specified)	.	.	-1.8	.	.	8.2
SMILES	PfHsp40 rescue	PrP UTR inh	Sa ugtP lethal	CCHFV vOTU inh	PrPC surface inh	Sa RN4220 lethal
C=CCC[C@@H](Cc1ccc(F)cc1)C(=O)OC[C@H]1CCCN1C(=O)[C@@H](CC=C)CC(=O)N[C@H](CO)Cc1ccccc1	38.6*	-15.1	.	17.4	-9.6	.
CC(=O)N1CCN(c2ccc(NC(=S)NC(=O)c3ccc(C)c([N+](=O)[O-])c3)cc2)CC1	0.1	-15.1	90.1*	1.8	4.0	3.6
COc1ccc(-c2sc3ccccc3c2C#CCCO)cc1	41.5*	-22.2	.	18.7	-8.1	.
COc1ccc(CCCC(=O)NCCc2ccccc2)c(C)c1	40.1*	-20.8	5.4	-13.4	0.3	5.0
O=C(Oc1cc(=O)oc2c1c(=O)n1c3c(cccc23)CC1)c1ccccc1	-0.3	-22.6	82.1*	-11.0	-2.9	34.0
O=C(Nc1ccc(F)cc1)Nc1cnccn1	-0.9	-16.5	1.7	6.8	-3.4	1.2
CCn1nc(C)c(Br)c1C(=O)Sc1ccccc1Cl	-2.0	-19.6	86.8*	1.5	-4.3	19.7
CCCNC(=O)N1C2=NC(C(=O)OC)=C(C(=O)OC)C3N(Cc4ccccc4)c4ccccc4[C@]23CC1CO (stereo partly specified)	.	.	3.3	.	.	2.1
O=C1C2C(C(=O)N1N=Cc1ccc([N+](=O)[O-])o1)C1C=CC2C12CC2 (stereo unspecified)	.	.	36.8	.	.	2.3
CCCc1ccc(C(=O)NNC(=O)c2ccc(Cl)cc2)cc1	-0.8	-21.5	1.9	-2.5	4.0	-1.5
C[C@@H]1CC[C@H]2[C@@H](C)C(=O)O[C@@H]3O[C@@]4(C)CC[C@@H]1[C@]32OO4	103.9*	-17.6	-0.3	-4.8	-2.6	4.1
CC(C)C(=O)N1CCN(c2ccc(NC(=O)c3ccc([N+](=O)[O-])o3)cc2)CC1	-1.3	-25.1	-0.2	0.1	-0.6	9.5
Cc1cc(Cl)ccc1C(=O)C1CCCN(C(=O)c2cncs2)C1 (stereo unspecified)	376.6*	0.9	1.6	14.3	-8.2	3.7
C=CC[C@@H](Cc1ccc(F)cc1)C(=O)OC[C@H]1CCCN1C(=O)[C@@H](CC=C)CC(=O)N[C@H](CO)Cc1ccccc1	14.6	-10.0	.	8.1	-2.2	.
CCCc1nc(SCC(=O)N2CCC(Cc3ccccc3)CC2)c2c(=O)n(C)c(=O)n(C)c2n1	184.3*	-14.4	-11.4	-4.8	-3.9	2.2
O=C(O)c1ccc(N/N=C/C2=Cc3ccccc3OC2)cc1	179.2*	-107.7	.	14.7	9.0	.
Cc1cccc(-c2nnc(SCC(=O)Nc3ccc(OCc4ccccc4)cc3)n2Cc2ccco2)c1	.	.	.	17.4	15.1	.
COc1cc(-c2ccc(=O)[nH]n2)ccc1OC(F)F	42.7*	34.8	8.7	-2.4	11.6	6.9
Cc1cc([N+](=O)[O-])ccc1-c1ccc(C2Nc3ccccc3C(=O)N2O)o1 (stereo unspecified)	167.6*	1.2	-12.4	6.0	-3.5	7.4
O=C(COC(=O)c1ccc([N+](=O)[O-])o1)NCc1ccc(F)cc1	222.6*	-20.2	9.8	19.2	-33.7	10.6
CC1CN(C(C)CO)C(=O)Cc2cc(NC(=O)Nc3ccc4c(c3)OCO4)ccc2OC1CN(C)S(=O)(=O)c1cccs1 (stereo unspecified)	.	.	-1.1	.	.	-0.9
CC(=NNC(=O)c1cc(Br)ccc1O)C(=NO)C(=O)Nc1ccccc1	.	.	16.9	.	.	37.1
